Some test systems named below: NCI-H23 lung; NCI-H226 lung; NCI-H322M lung; HOP-62 NSCLC; NCI-H460 lung; HOP-92 NSCLC; NCI-H522 lung; A549/ATCC NSCLC; 786-0 renal; COLO 205 colon.
Holding throughout (assay): NCI-60 one-dose screen, 48 h (100 = growth as untreated, 0 = no growth, -100 = all killed)
Common to all, as to details: 10 µM

Compounds without any hit were thinned out: in the full panel of roughly 83,000, 20% have a hit.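 Compound tested at a single concentration for 48 hours in 96-well plates; a percent growth value below 10 was scored as active.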 A number with no mark means an inactive call. Calls of active or inactive are those of the source.

`O=C(Nc1ccc(F)c(Cl)c1)c1cc(-c2ccc(F)cc2F)ccc1O`: the growth with NCI-H23 lung was -46.9% (active); with NCI-H226 lung it was -23.4% (active); in the assay with NCI-H322M lung, 2.57% (active); with HOP-62 NSCLC it was -13% (active); in the assay with NCI-H460 lung, 0.118% (active); with HOP-92 NSCLC it was -20.6% (active). Further, the growth in the assay with NCI-H522 lung is -15% (active); with A549/ATCC NSCLC, 9.32% (active); in the assay with 786-0 renal, 9.93% (active); with COLO 205 colon it was 4.58% (active).

For `O=c1cc(-c2ccccc2)oc2cc(OCCCCNCc3ccccc3)cc(O)c12`, the growth with NCI-H23 lung was -73.7% (active); with NCI-H226 lung, 59.6%; with NCI-H322M lung, 57.5%; with HOP-62 NSCLC, 61%; in the assay with NCI-H460 lung, -73.9% (active); in the assay with HOP-92 NSCLC it was 31.8%. Moreover, the growth with NCI-H522 lung is 34.2%; in the assay on A549/ATCC NSCLC, 49.3%; in the assay with 786-0 renal, -68.2% (active); with COLO 205 colon it was -91.8% (active).

Consider `COc1ccc(-c2cc(C(=O)N=Nc3c(O)[nH]c4ccc(Br)cc34)c3ccccc3n2)cc1`, for which the growth is 5.57% (active) with NCI-H23 lung; 50.6% in the assay with NCI-H226 lung; 70% in the assay on NCI-H322M lung; 91.6% with HOP-62 NSCLC; 5.22% (active) with NCI-H460 lung; 71.4% in the assay on HOP-92 NSCLC. Also, the growth was 57.7% in the assay with NCI-H522 lung, 61.1% in the assay with A549/ATCC NSCLC, 80.1% in the assay on 786-0 renal and 53.2% with COLO 205 colon.

For `O=C(NO)c1ccc(CNC(=O)[C@H]2Cc3c([nH]c4ccccc34)[C@H](c3ccccc3)N2)cc1`, the growth in the assay on NCI-H23 lung was 34%; in the assay on NCI-H226 lung, 64.2%; in the assay on NCI-H322M lung, 43.2%; with HOP-62 NSCLC it was 18.7%; in the assay with NCI-H460 lung, 27.7%; in the assay with HOP-92 NSCLC, -2.26% (active). Moreover, the growth was -8.88% (active) with NCI-H522 lung, 50.6% in the assay on A549/ATCC NSCLC, 53.9% in the assay on 786-0 renal and -55.5% (active) in the assay with COLO 205 colon.

Take `N#Cc1c(-c2ccc(Cl)cc2)cc(-c2ccccc2)nc1OCc1ccccc1`: the growth in the assay with NCI-H23 lung was 76.7%; with NCI-H226 lung it was 74.7%; in the assay on NCI-H322M lung it was 96.6%; in the assay on HOP-62 NSCLC it was 84.9%; in the assay with NCI-H460 lung, 51.9%; in the assay with HOP-92 NSCLC, 90.8%. Besides, the growth in the assay with NCI-H522 lung was 69.3%; with A549/ATCC NSCLC, 73.8%; with 786-0 renal, 107%; in the assay on COLO 205 colon, 106%.

On to `CC(=O)c1cc(C(=O)c2ccc3c(c2)NC(=O)CO3)n2ccc3ccccc3c12`, for which the growth is 58.3% with NCI-H23 lung; 62.3% with NCI-H226 lung; 87.8% in the assay with NCI-H322M lung; 74.1% in the assay on HOP-62 NSCLC; 63.8% in the assay with NCI-H460 lung; 97.7% in the assay on HOP-92 NSCLC. Further, the growth is 71.6% in the assay on NCI-H522 lung, 29.8% with A549/ATCC NSCLC, 51.7% with 786-0 renal and 91.9% in the assay with COLO 205 colon.

With `O/N=C(\CSc1nnc(-c2c[nH]c3ccccc23)n1-c1ccccc1)c1ccc(Br)cc1`, the growth with NCI-H23 lung is 14.1%; in the assay on NCI-H226 lung, 6.3% (active); in the assay on NCI-H322M lung it was -72.7% (active); with HOP-62 NSCLC, -54.8% (active); in the assay on NCI-H460 lung, -21.9% (active); with HOP-92 NSCLC, -11.2% (active). Besides, the growth was -29.7% (active) in the assay on NCI-H522 lung, -18.2% (active) with A549/ATCC NSCLC, 34.7% in the assay on 786-0 renal and -41.2% (active) with COLO 205 colon.

Take `CCCCCCCCCCCCCCCCCCCC(=O)NCCc1c[nH]c2ccc(OC(=O)NOCCOCCOCCOCCOCCOCCOCCOCCOCCOCCOCCOCCOCCOCCOCCOCCOCCOCCOCCOCCOCCOCCOC)cc12`: the growth is 9.6% (active) with NCI-H23 lung; -23.3% (active) with NCI-H226 lung; -8.92% (active) in the assay on NCI-H322M lung; -30.7% (active) in the assay on HOP-62 NSCLC; 16% in the assay with NCI-H460 lung; -17.5% (active) in the assay with HOP-92 NSCLC. Besides, the growth in the assay with NCI-H522 lung was -83.4% (active); in the assay with A549/ATCC NSCLC, 8.54% (active); with 786-0 renal, 35.4%; with COLO 205 colon it was -100% (active).

With `Cc1noc2c(Cc3ccc([N+](=O)[O-])cc3)nn(CC(=O)N/N=C/c3ccc(Br)cc3)c(=O)c12`, the growth was 87.7% in the assay on NCI-H23 lung; 67.7% with NCI-H226 lung; 104% in the assay with NCI-H322M lung; 72.4% in the assay with HOP-62 NSCLC; 81.5% in the assay with NCI-H460 lung; 50.6% with HOP-92 NSCLC. In addition, the growth is 98.6% with NCI-H522 lung, 65.1% in the assay with A549/ATCC NSCLC, 4.46% (active) in the assay on 786-0 renal and 119% in the assay with COLO 205 colon.

On to `O=C(CSc1nnc(-c2c[nH]c3ccccc23)n1-c1ccccc1)Nc1ccc(C(=O)/C=C/c2ccc(Cl)cc2)cc1`, for which the growth with NCI-H23 lung is 61.5%; in the assay with NCI-H226 lung, 74.8%; in the assay with NCI-H322M lung, 89%; in the assay with HOP-62 NSCLC, 85.8%; in the assay on NCI-H460 lung, 88.2%; in the assay on HOP-92 NSCLC, 87.3%. The growth was 76.8% in the assay on NCI-H522 lung, 79.3% in the assay with A549/ATCC NSCLC, 93.6% in the assay with 786-0 renal and 89.7% in the assay on COLO 205 colon.

Regarding `Nc1nc2c(F)c(F)c(F)c(F)c2s1`, the growth is 102% with NCI-H23 lung; 98.6% with NCI-H226 lung; 103% with NCI-H322M lung; 92.6% in the assay with HOP-62 NSCLC; 107% in the assay on NCI-H460 lung; 90.5% with HOP-92 NSCLC. Moreover, the growth with NCI-H522 lung is 89.5%; in the assay with A549/ATCC NSCLC it was 99.4%; in the assay on 786-0 renal, 85.1%; in the assay with COLO 205 colon it was 114%.

Turning to `COc1ccc(/C(CSc2nnc(-c3c[nH]c4ccccc34)n2-c2ccccc2)=N/O)cc1`, the growth in the assay with NCI-H23 lung was 41.6%; in the assay with NCI-H226 lung it was 18.2%; in the assay on NCI-H322M lung, 36.4%; in the assay on HOP-62 NSCLC, 45%; in the assay with NCI-H460 lung, 17.3%; in the assay on HOP-92 NSCLC, 28.2%. Also, the growth with NCI-H522 lung is 36.5%; in the assay with A549/ATCC NSCLC, 34.2%; in the assay with 786-0 renal it was 59.7%; in the assay with COLO 205 colon, 36.3%.

In the case of `CC(=O)C1=C(C)NC(SCC(=O)Nc2ccc(S(=O)(=O)Nc3cc(C)on3)cc2)=NC1c1ccccc1` (stereo not given), the growth in the assay on NCI-H23 lung is 102%; in the assay on NCI-H226 lung, 117%; in the assay on NCI-H322M lung, 102%; in the assay with HOP-62 NSCLC, 105%; with NCI-H460 lung, 98.3%; with HOP-92 NSCLC, 132%. In addition, the growth was 100% with NCI-H522 lung, 99.1% with A549/ATCC NSCLC, 102% in the assay with 786-0 renal and 122% in the assay with COLO 205 colon.

The values above are taken from PubChem BioAssay (NCI).
